BoNT-A LC inh2: blocks Botulinum neurotoxin A light chain protease; multiplex microsphere protease substrate cleavage, flow cytometry; hit rate 0.17% among 360,000; inhibition, % at 10 µM
3CLpro inhibitor: SARS-CoV 3CLpro protease inhibition; recombinant SARS-CoV 3CLpro, quenched FRET peptide cleavage; inhibition, % at 6 µM; hit rate 0.14% among 290,000; AID 1706; in the data active = inhibition above about 12%
Bead autofluor: flagged as autofluorescent in microsphere protease counterscreen | compound autofluorescence counterscreen, microsphere flow cytometry; active compounds read high | hit rate 3.1% among 360,000 | fluorescence intensity (test concentration not listed); in the data active = fluorescence intensity above about 16000; inconclusive = no clear call, values can overlap the other calls
BoNT F protease: BoNT F light chain protease inhibition. AID 588497. hit rate 0.22% among 360,000. inhibition, % at 10 µM. Multiplex microsphere protease cleavage assay, flow cytometry; in the data active = inhibition above about 35%, passing the limit was not always enough; inconclusive = no clear call, values can overlap the other calls
CCHFV vOTU inh: blocks the CCHF virus ovarian tumor domain protease | CCHFV vOTU protease, Pep-AMC fluorescence | hit rate 0.55% among 370,000 | inhibition, % at 11.5 µM | AID 651958; in the data active = inhibition above about 30%
Anthrax LF inh2: anthrax lethal factor protease inhibition; inhibition, % at 10 µM; hit rate 0.12% among 360,000; P15917; multiplex microsphere protease cleavage assay, LF
Target sequence (P15917 whole entry, looked up): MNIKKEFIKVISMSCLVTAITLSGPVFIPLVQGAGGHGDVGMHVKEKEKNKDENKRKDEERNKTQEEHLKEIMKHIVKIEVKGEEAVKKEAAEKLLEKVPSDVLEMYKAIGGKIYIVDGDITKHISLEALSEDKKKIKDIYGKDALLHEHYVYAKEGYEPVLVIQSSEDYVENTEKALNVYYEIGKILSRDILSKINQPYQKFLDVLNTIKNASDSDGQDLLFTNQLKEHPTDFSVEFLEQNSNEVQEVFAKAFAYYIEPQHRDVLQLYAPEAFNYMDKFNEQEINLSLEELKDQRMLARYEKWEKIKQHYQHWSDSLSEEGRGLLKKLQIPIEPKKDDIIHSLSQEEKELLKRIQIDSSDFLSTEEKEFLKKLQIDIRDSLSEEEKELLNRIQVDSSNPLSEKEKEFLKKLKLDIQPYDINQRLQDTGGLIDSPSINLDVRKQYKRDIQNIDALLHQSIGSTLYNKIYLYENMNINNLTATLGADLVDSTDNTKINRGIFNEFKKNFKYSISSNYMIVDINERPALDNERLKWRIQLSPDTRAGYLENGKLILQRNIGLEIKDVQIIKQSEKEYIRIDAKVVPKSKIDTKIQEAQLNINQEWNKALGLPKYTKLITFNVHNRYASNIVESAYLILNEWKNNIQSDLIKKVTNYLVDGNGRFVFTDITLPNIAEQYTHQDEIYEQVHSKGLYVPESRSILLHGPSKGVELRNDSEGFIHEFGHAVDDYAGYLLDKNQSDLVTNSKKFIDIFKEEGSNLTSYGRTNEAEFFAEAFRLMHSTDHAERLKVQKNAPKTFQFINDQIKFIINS
A number is an active result; - = inactive; ? = inconclusive; . = not tested or not shown. Sampled rows, rich in hits. Any-hit rate of the full collection: about 3.9%. Cut-off read from the data, not from the text of the source, unless noted: active = inhibition above about 30%; inconclusive = no clear call, values can overlap the other calls; inactive = below that.

SMILES | BoNT-A LC inh2 | 3CLpro inhibitor | Bead autofluor | BoNT F protease | CCHFV vOTU inh | Anthrax LF inh2
COc1ccccc1-c1cc(-c2cc(Cl)ccc2O)n[nH]1 | - | - | 22763 | - | - | -
CC1CCN(CC(=O)N2CC(=O)Nc3ccccc32)CC1 | ? | - | 22135 | - | - | -
Cc1ccc(N(C(=O)Cn2nnc(-c3cccs3)n2)C(C(=O)NC2CCCC2)c2ccncc2)cc1 (stereo not given) | - | - | 22784 | - | - | -
Cc1nonc1OCC(C)(COc1nonc1C)NC(=O)c1ccccc1 | - | - | 21066 | - | - | -
Cc1ccc(-n2nnnc2SCC(=O)NCCC2=CCCCC2)c(C)c1 | - | - | 20542 | - | - | -
Cc1noc(C)c1COc1ccc(C(=O)N2CCN(c3ccccn3)CC2)cc1 | - | . | - | - | - | -
Cc1cc(NC(=O)c2cnn3c(C(F)F)cc(-c4ccccc4)nc23)no1 | ? | - | 22272 | - | - | -
O=C(c1ccccc1I)N1CCC(Oc2cccnc2)CC1 | . | . | . | . | - | .
CCOc1ccc(NC2CCCCC2NS(=O)(=O)c2ccccc2)cc1 (stereo not given) | - | - | - | - | - | -
Cc1cc(C(=O)NC(C)c2ccc3c(c2)OCO3)cs1 (stereo not given) | ? | - | 22313 | - | - | -
CCc1c(C)nc2ncnn2c1N1CCCC(C(=O)Nc2ccc(NC(C)=O)cc2)C1 (stereo not given) | - | - | - | - | - | -
Cc1noc(C)c1C(=O)Nc1c(F)cc(F)cc1Br | - | - | 23289 | - | - | -
O=C1COc2ccc(C(=O)COC(=O)Cc3c(F)cccc3Cl)cc2N1 | - | . | - | - | - | -
CCc1c(C)nc2ncnn2c1N1CCCC(C(=O)NCc2ccc3c(c2)OCO3)C1 (stereo not given) | - | - | 22326 | - | - | -
Cc1ccccc1Oc1ncnc2sccc12 | - | - | 18377 | - | - | -
COC(=O)CSc1cc(C)nc(SC)n1 | - | - | 20467 | - | - | -
Cc1cc(Cl)ccc1OCC(=O)Nc1ccncc1 | - | - | - | - | - | -
O=C(CCn1nnc2ccccc21)Nc1nnc(COc2ccc(F)cc2)s1 | ? | - | 21872 | - | - | -
Cc1cc(C)n(CCc2nc(-c3ccco3)cs2)n1 | - | - | 19796 | - | - | -
O=C(COC(=O)CC1CCCCC1)Nc1c(Cl)cccc1Cl | - | . | - | - | - | -
COC(=O)c1ccc(NS(=O)(=O)c2ccc(OC)cc2)cc1 | ? | - | 22817 | - | - | -
Cc1cn([C@H]2C[C@H](O)[C@@H](CNCc3cccn3-c3ccncc3)O2)c(=O)[nH]c1=O | - | . | - | - | - | -
COc1ccc(-c2cc(C(=O)NCCc3ccccc3)no2)cc1OC | - | - | 20927 | - | - | -
NC(=O)CSc1nnc(COc2ccccc2)n1C1CCCCC1 | - | - | 19126 | - | - | -
COc1ccc(CCNC(=O)c2nnc(Cc3c(F)cccc3Cl)o2)cc1OC | - | - | - | - | - | -
SMILES | BoNT-A LC inh2 | 3CLpro inhibitor | Bead autofluor | BoNT F protease | CCHFV vOTU inh | Anthrax LF inh2
O=C(Nc1ccc(Cl)c(Cl)c1)C1CCN(c2nnc(-n3cccc3)s2)CC1 | . | . | . | . | - | .
CCN(CC)S(=O)(=O)c1ccc(NC(=O)COC(=O)CN2C(=O)c3ccccc3C2=O)cc1 | - | - | 22134 | - | - | -
CN(C1CCCCC1)S(=O)(=O)Cc1ccccc1 | - | - | 22622 | - | - | -
Cc1cccc(NC(=O)NCc2ccc3c(c2)OCO3)c1 | - | - | ? | - | - | -
O=C1C(=C2CCCCC2)SC(=S)N1Cc1ccco1 | ? | - | 23926 | - | - | -
COc1ccc(-c2nn(-c3ccccc3)cc2/C=C2/SC(=S)N(CCC(=O)O)C2=O)cc1 | - | - | - | - | - | -
COc1ccc(NS(=O)(=O)c2ccc(N3C(=O)CCC3=O)cc2)cc1 | - | - | 24859 | - | - | -
COC(=O)C(C#N)(CCC(=O)c1ccccc1)CCC(=O)c1ccccc1 | - | . | - | - | - | -
COc1ccccc1NS(=O)(=O)c1ccc(C(=O)NCC(c2ccccc2OC)N2CCCC2)cc1 (stereo not given) | - | . | - | - | - | -
CCn1c(SCc2nc3ccccc3[nH]2)nnc1-c1ccc(OC)cc1 | - | - | 23993 | - | - | -
Cc1cc(C(=O)Nc2sc(C)c(C)c2C#N)c(C)o1 | ? | - | 16457 | - | - | -
COC(=O)c1cc(C(c2ccccc2O)C2CCC(C)(C)O2)n2ccccc12 (stereo not given) | . | . | . | . | - | .
O=[N+]([O-])c1cc(F)c(N2CCOCC2)cc1N1CCCCC1 | - | - | 24982 | - | - | -
O=C(Nc1ncc(Cc2ccccc2)s1)c1cccs1 | - | - | - | - | - | -
COc1ccc2c(c1)c(=O)oc1cc(OC(C(=O)O)c3ccccc3)ccc12 (stereo not given) | - | - | - | - | - | -
Cc1nnc(NC(=O)C2CC(=O)N(c3ccccc3)C2)s1 (stereo not given) | - | - | - | - | - | -
CCOC(=O)c1ccc(NC(=O)CC2C(=O)N(c3ccccc3)C(=O)N2CCCOC)cc1 (stereo not given) | - | - | 19974 | - | - | -
O=C(NC1=NCCS1)c1ccccc1OCc1ccc(F)cc1 | - | - | - | - | - | -
O=C(CS(=O)(=O)c1ccccc1)Nc1nccs1 | - | - | - | - | - | -
CCSc1ccccc1C(=O)N1CCCC1 | - | - | 23440 | - | - | -
CCCNC(=O)CCn1nc(-c2ccc(C)cc2)c2ccccc2c1=O | - | - | - | - | - | -
Cc1cc(C(F)F)n2nc(C(=O)Nc3ccccc3Br)nc2n1 | - | - | 20530 | - | - | -
CCc1cc(/C(Cc2ccccn2)=N\O)c(O)cc1O | ? | - | 18010 | - | - | -
Cc1cccc(Nc2nc(N3CCCC3)nc(N3CCCC3)n2)c1 | - | - | 22488 | - | - | -
COc1cc(-c2nc(-c3ccccc3)c(-c3cccs3)[nH]2)cc(OC)c1OC | - | - | - | - | - | -
CCc1nnc(NC(=O)C(c2ccccc2)c2ccccc2)s1 | - | - | - | - | - | -
C=C(C)c1cccc(C(C)(C)NC(=O)NCc2ccc(OC)cc2)c1 | - | - | - | - | - | -
COc1ccccc1N1CCN(C(c2cc3cc(C)ccc3[nH]c2=O)c2nnnn2C2CCCC2)CC1 (stereo not given) | - | - | 21854 | - | - | -
CCOC(=O)C(C)Sc1nc2c(c(-c3cccs3)c1C#N)CCC2 (stereo not given) | - | - | - | - | - | -
CC(O)CNc1nc(Cl)c(C#N)s1 (stereo not given) | - | - | - | - | - | -

Bioassay records from PubChem.
